Autofluor counter – flagged as autofluorescent in microsphere protease counterscreen. compound autofluorescence counterscreen, microsphere flow cytometry; active compounds read high. fluorescence intensity (concentration not given with the values). 3.1% of 360,000 active; in the data active = fluorescence intensity above about 16000; inconclusive = no clear call, values can overlap the other calls
MazEF act – increases E. coli MazEF RNase cleavage of RNA; FAM/BHQ RNA-DNA oligo cleavage fluorescence, 5 h; activation, % at 20 µM; 0.32% of 350,000 active; AID 504720; P0AE70; in the data active = activation above about 50%
BoNT-F LC inh – blocks Botulinum neurotoxin F light chain protease; Multiplex microsphere protease cleavage assay, flow cytometry; inhibition, % at 10 µM; 0.22% of 360,000 active; AID 588497; in the data active = inhibition above about 35%, passing the limit was not always enough; inconclusive = no clear call, values can overlap the other calls; note: plate controls were buffer without enzyme for full effect and enzyme alone for no effect
BoNT-A LC inh2 – inhibitors of Botulinum neurotoxin A light chain protease; multiplex microsphere protease substrate cleavage, flow cytometry; inhibition, % at 10 µM; 0.17% of 360,000 active; AID 588499; note: plate controls were buffer without enzyme for full effect and enzyme alone for no effect
Anthrax LF inh2 – anthrax lethal factor protease inhibition; P15917; multiplex microsphere protease cleavage assay, LF; inhibition, % at 10 µM; 0.12% of 360,000 active; AID 588501; note: plate controls were buffer without enzyme for full effect and enzyme alone for no effect
Target sequence (P15917 whole entry, looked up): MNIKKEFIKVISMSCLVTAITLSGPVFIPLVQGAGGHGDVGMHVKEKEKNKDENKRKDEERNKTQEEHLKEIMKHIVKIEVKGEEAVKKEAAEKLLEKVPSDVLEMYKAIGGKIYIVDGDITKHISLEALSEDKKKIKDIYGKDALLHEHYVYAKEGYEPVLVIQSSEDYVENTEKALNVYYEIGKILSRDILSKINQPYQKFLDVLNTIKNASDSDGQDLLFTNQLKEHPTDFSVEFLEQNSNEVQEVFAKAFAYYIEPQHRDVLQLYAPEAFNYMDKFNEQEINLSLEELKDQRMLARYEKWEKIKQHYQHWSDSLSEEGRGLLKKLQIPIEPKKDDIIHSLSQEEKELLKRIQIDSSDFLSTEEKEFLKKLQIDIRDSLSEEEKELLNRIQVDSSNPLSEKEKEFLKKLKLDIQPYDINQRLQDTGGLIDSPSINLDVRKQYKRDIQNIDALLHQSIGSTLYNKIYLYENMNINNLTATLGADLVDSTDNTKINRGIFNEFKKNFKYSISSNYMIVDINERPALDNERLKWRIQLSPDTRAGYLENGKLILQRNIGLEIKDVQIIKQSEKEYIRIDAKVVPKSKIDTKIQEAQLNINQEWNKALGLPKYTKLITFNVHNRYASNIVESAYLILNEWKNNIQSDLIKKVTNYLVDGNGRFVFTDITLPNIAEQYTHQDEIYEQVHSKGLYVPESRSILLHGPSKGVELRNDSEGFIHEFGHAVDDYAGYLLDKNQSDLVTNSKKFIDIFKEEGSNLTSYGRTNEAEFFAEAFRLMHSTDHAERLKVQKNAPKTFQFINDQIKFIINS
* = called active by the depositor; ? = inconclusive; . = no result shown. The list is not random: actives were taken first. Their share in the collection is about 3.6%. Cut-off read from the data, not from the text of the source, unless noted: active = inhibition above about 30%; inconclusive = no clear call, values can overlap the other calls; inactive = below that.

SMILES	Autofluor counter	MazEF act	BoNT-F LC inh	BoNT-A LC inh2	Anthrax LF inh2
O=[N+]([O-])c1cccc(-c2ncc3ccccn23)c1	4652	5	-5	7	2
Cc1ccc(OCCNC(=O)CCc2ccccc2)cc1C	6115	7	-5	0	-14
O=C1/C(=C/c2cccs2)N=C(c2cccs2)N1Nc1ccccc1	3520	7	0	11	13
CCOc1ccccc1C1C(C#N)=C(N)Oc2cc(C)n(C)c(=O)c21 (stereo not given)	21644*	-1	5	?	0
Cc1cc[n+](Cc2ccccc2)c(N)c1	3960	9	-5	-1	-2
CC1=C(C(=O)c2ccccc2)C(c2ccc(OC(F)F)cc2)NC(=S)N1 (stereo not given)	4644	9	-10	-2	-6
Fc1ccccc1CSc1ncnc2c1oc1ccccc12	19470*	-4	8	3	-1
CCCCNC(=S)Nc1ccc(Oc2ccccc2)cc1	4056	3	-1	-1	-3
COc1ccc(F)cc1S(=O)(=O)N1CC(C)CC(C)C1 (stereo not given)	20024*	-3	-3	-1	-5
CCN(CC)CC(O)CN1C(=O)NC(C)(C)C1=O (stereo not given)	3910	-5	-4	1	-5
CCOC(=O)C1C(=O)NC(N2CCCCC2)=NC1c1ccccc1 (stereo not given)	22677*	-5	1	-1	-2
Nc1cc(=O)[nH]c(=S)n1-c1cccc(C(F)(F)F)c1	16135*	10	-2	0	-5
Cc1nc2c(n1O)CCC/C2=N\O	3266	1	4	0	-2
COc1ccc(CN=CC2=C(O)CC(C)(C)CC2=O)cc1	24658*	6	-4	-2	-2
CCOC(=O)c1sc(NC(=O)c2ccc(CC)s2)nc1C	19861*	2	2	2	-2
CC(C)C[C@@H](CN1CCC[C@H]1CN1C(=O)C(=O)NC[C@@H]1Cc1ccc(O)cc1)N1C[C@H](Cc2ccc(O)cc2)N(CCc2ccccc2)C(=O)C1=O	6395	.	-7	0	5
CCCCN1C(=O)/C(=C2\SC(N3CCCCC3)=NC2=O)c2ccccc21	23186*	7	-3	?	-6
Cc1ccc(S(=O)(=O)N(CC(=O)N/N=C\c2cccs2)c2cccc3cccnc23)cc1	2610	51*	0	0	0
CCc1ccccc1N(CC(=O)NCc1ccc(OC)cc1)C(=O)CCC(=O)Nc1ccccn1	5288	3	-3	-2	4
Clc1ccc(Nc2ncn[nH]2)cc1	23107*	-6	-2	0	1
CC1CCCN(S(=O)(=O)c2ccc(NC(=O)c3cccc(-n4cnnn4)c3)cc2)C1 (stereo not given)	20061*	-4	0	1	-2
O=C(CSc1nnc(-c2ccc(O)cc2)o1)NNC(=O)c1ccncc1	5101	1	-10	-2	-2
CC1=C(C(=O)N2CCCCCC2)CC(CC(=O)NC2CCCC2)C(=O)N1Cc1ccccc1 (stereo not given)	5587	.	-2	0	2
O=C(CN1CCCCC1)N1CCCc2ccccc21	13151	-9	0	0	-3
CCc1noc(C)c1C(=O)NCCc1ccc(OC)c(OC)c1	24111*	1	1	?	-2
SMILES	Autofluor counter	MazEF act	BoNT-F LC inh	BoNT-A LC inh2	Anthrax LF inh2
CCN(CC)c1ccc2cc(-c3nc4ccccc4[nH]3)c(=O)oc2c1	14129	.	59*	33*	28
CC1c2cc3c(cc2CCN1S(=O)(=O)c1ccccc1)OCCCO3 (stereo not given)	6252	0	-14	-2	-2
O=C(COc1ccc(S(=O)(=O)NC2CCCCC2)cc1)N1CCN(c2cccc(Cl)c2)CC1	22384*	0	3	-1	-4
O=C(O)C1CC=CCC1C(=O)N1CCN(c2nc(-c3ccccc3Cl)c3cc(Br)ccc3n2)CC1 (stereo not given)	16567*	-10	-56	-3	-8
CCOCCn1c(CN2CCCC(C)C2)nc2c1c(=O)n(C)c(=O)n2C (stereo not given)	6357	7	0	0	4
Cc1cccc(-c2noc(CCC(=O)NCC3CCCO3)n2)c1 (stereo not given)	23287*	4	-1	0	1
COc1ccc(CCN2C(=O)COc3ccccc3C2C(=O)NC(C)(C)C)cc1OC (stereo not given)	4100	.	10	0	2
Nc1c(NC2CCCCC2)c2ccccc2oc1=O	22176*	-5	2	3	-1
Cc1ccc(C(=O)NNC2=Nc3cccc4cccc2c34)cc1	10032	86*	8	3	2
COc1cc(SC)ccc1C(=O)NCCOc1c(C)cc(C)cc1C	20169*	-4	-1	0	-2
CCOc1ccc(NS(=O)(=O)c2cccc(C(=O)N3CCN(C/C=C/c4ccccc4)CC3)c2)cc1	3790	4	-5	0	-3
COc1ccccc1CN1CCCC(CN(CCN(C)C)C(=O)C2CCCC2)C1 (stereo not given)	3572	1	?	-8	19
CCCCCCN1CCN(C2CN(Cc3ccc([N+](=O)[O-])cc3)S(=O)(=O)C2)CC1 (stereo not given)	2988	11	-5	0	2
COc1ccc(S(=O)(=O)Nc2cc3c4c(c2)CCC(=O)N4CCC3)cc1C	?	2	-4	0	-3
O=C(O)CCc1ccc(-c2cccs2)n1NC(=O)c1ccccc1Br	23254*	-3	-6	-3	-2
CC1(C)CC(=O)C(C=NCC(O)c2ccccc2)=C(O)C1 (stereo not given)	20941*	0	-4	-3	-1
Cc1cc(C(=O)CSc2nc3ccccc3c(=O)[nH]2)c(C)n1CC1CCCO1 (stereo not given)	4355	0	-4	0	-4
CN(Cc1ccc(C(C)(C)C)cc1)C(=O)C1CCN(C(=O)Nc2ccccc2)CC1	?	-3	-4	-2	-4
CC(C)c1ccc(-c2noc(C3CCCN(C(=O)c4ccc(F)cc4F)C3)n2)cc1 (stereo not given)	22538*	-5	-5	0	-9
CCCOc1ccc(/C=C/C(=O)Nc2ccc([N+](=O)[O-])cc2C)cc1OC	22086*	-7	0	?	2
Cc1ccc(-c2nc3sc4c(N)ncnc4c3c3c2CCCC3)cc1	22379*	36	1	0	-2
O=C(Nc1ccc(O)cc1)C1CC=CCC1 (stereo not given)	18689*	8	-14	?	-4
COCCn1c(-c2ccc(OC)cc2)nc2oc3cc(OC)ccc3c(=O)c2c1=O	20954*	6	-5	-3	-3
COc1ccc(C(=O)NCCCn2nc(C)cc2C)cc1S(=O)(=O)N1CCOCC1	5491	2	8	2	0
Cc1ccc(NC(=O)CSc2nc3c(c(=O)[nH]2)CCC3)cc1C	17130*	4	-2	-2	-2
CC1CCCN(Cc2nc3c(c(=O)n(C)c(=O)n3C)n2CC(N)=O)C1 (stereo not given)	16667*	5	-4	-2	-4
CCCn1c(N)c(C(=S)NC(=O)C2CC2)c(=O)n(C)c1=O	2513	8	-2	-1	0
CC(C)(C)OC(=O)N1CCCC(C(=O)Nc2ccc(C(=O)NCc3ccccc3)cc2)C1 (stereo not given)	4079	-2	-1	0	-4
Cc1cncc(NCc2cccc(Cl)c2)n1	4011	.	-11	-1	-7
COc1cc(C(=O)Nc2cccc(S(=O)(=O)NCc3ccco3)c2)cc(OC)c1OC	?	4	15	6	-2

Screening data as filed in PubChem.
